PrPC TRFRET: reduces human prion protein on the cell surface; P04156; cell surface PrPC, TR-FRET read-out; inhibition, % at 13.8 µM; hit rate 0.43% among 370,000; in the data active means inhibition above about 24%; further: 0% = median of the test wells and 100% = reference compound wells
TcdB GH inh: TcdB glycohydrolase inhibition; hit rate 0.24% among 350,000; inhibition, % at 9.99 µM; TcdB glycohydrolase enzymatic assay, plate reader; P18177; AID 652162; in the data active means inhibition above about 10%
DUSP3 inh: blocks human VHR1 dual specificity phosphatase; inhibition, % at 13.3 µM; recombinant VHR phosphatase, pNPP absorbance; P51452; hit rate 0.52% among 290,000; in the data active means inhibition above about 50%
PrPC TRFRET cf: confirmation of inhibitors of cell surface human prion protein; shares compounds with PrPC TRFRET; cell surface PrPC level, TR-FRET; inhibition, % at 13.8 µM; hit rate 65% among 1,500; in the data active means inhibition above about 25%
LD9 tox: counter-screen for PrPc inhibitors: cytotoxicity in LD9 cells. shares compounds with PrPC TRFRET. AID 743201. luminescence viability. hit rate 29% among 1,500. inhibition, % at 13.8 µM; in the data active means inhibition above about 9.5%
The depositor's hits bear a star; · = no result shown. Shown are actives, neighbours in structure and some others; about 0.82% of the full set was active somewhere.

SMILES | PrPC TRFRET | TcdB GH inh | DUSP3 inh | PrPC TRFRET cf | LD9 tox
CS(=O)(=O)N1[C@@H](C#N)[C@H](c2ccc(C#CC3CCCC3)cc2)[C@@H]1CO | · | 1 | · | · | ·
O=C(CNc1ccc2ccccc2c1)NNC1=NCCC1 | 0 | 1 | 6 | · | ·
COc1ccc(-c2cnc3c(c2)C(=O)N([C@H](C)CO)C[C@@H](C)[C@@H](CN(C)C(=O)Cc2ccccn2)O3)cc1 | · | 0 | · | · | ·
S=C(NCc1ccccc1)N1CCn2cccc2C1c1cccnc1 (configuration not stated) | 0 | 1 | 8 | · | ·
CC(C)OC(=O)N(C)C[C@@H]1OCc2ccccc2-c2ccccc2C(=O)N([C@H](C)CO)C[C@@H]1C | · | 0 | · | · | ·
COc1ccc(NC(=O)C2CCCN(S(=O)(=O)c3ccc4c(c3)CCCN4C(C)=O)C2)cc1 (configuration not stated) | 2 | 1 | 29 | · | ·
O=C(NCc1ccc(F)cc1)[C@@H]1[C@@H](CO)[C@@H]2Cn3c(cccc3=O)[C@@H]2N1Cc1ccccn1 | · | -1 | · | · | ·
c1ccc2[nH]c(CSc3ncnc4c3oc3ccccc34)nc2c1 | 29* | · | 7 | 26* | -1
Cn1cc(C(=O)NCc2ccc(F)cc2)c(=O)c2cc(S(=O)(=O)N3CCCCC3)ccc21 | 0 | 7 | 0 | · | ·
CCCCNC(=O)CSc1nc(CCC)nc2ccccc12 | 46* | 1 | 8 | 59* | -6
O=C(Cc1ccccc1)NNc1ccc2ccccc2c1 | 30* | 1 | 15 | 13 | 0
O=C(NCc1ccccc1Cl)C1CCC(CNS(=O)(=O)c2cccc3cccnc23)CC1 (configuration not stated) | 39* | · | · | 50* | 1
COc1ccc(C(C)(C)C)cc1NC(=O)Nc1ccc2c(c1)OCO2 | 25* | · | 13 | 16 | -1
CCc1cn([C@H]2C[C@H](O)[C@@H](CO)O2)c(=O)[nH]c1=O | 7 | 0 | 12 | · | ·
Cn1cc(C(=O)N2CCN(c3ccccc3)CC2)c(=O)c2cc(S(=O)(=O)N3CCCC3)ccc21 | 1 | 0 | 19 | · | ·
CC(C)c1ccc(NC(=O)C2CCCN(S(=O)(=O)c3ccc4c(c3)C(C)(C)C(=O)N4C)C2)cc1 (configuration not stated) | 79* | -3 | 21 | 73* | -2
Cc1c(C(=O)NCc2cccnc2)sc2nc(-c3ccccc3)cn12 | 28* | 0 | 29 | 12 | -6
C[C@@H](NC(=O)C[C@@H]1CC[C@@H]2[C@H](COC[C@H](O)CN2Cc2cc(F)ccc2F)O1)c1ccccc1 | · | 1 | · | · | ·
CCC(=O)N1[C@H](CO)[C@H](c2ccc(C3=CCCCC3)cc2)[C@@H]1CN(C)C(C)=O | · | -1 | · | · | ·
NC(=O)N/N=C/c1ccc([N+](=O)[O-])o1 | -33 | 0 | · | · | ·
COc1ccc2c3c(n(C)c2c1)[C@H](CO)N(C(=O)NC1CCCC1)CC31CCN(C)CC1 | · | 1 | · | · | ·
Cn1c(=O)c2[nH]c(=O)[nH]c2n(C)c1=O | -1 | 1 | · | · | ·
COc1ccc(OC)c(C2NC(=O)N(C)C(C)=C2C(=O)OCc2ccccc2)c1 (configuration not stated) | 68* | 4 | 15 | 79* | -4
Cc1ccc(NC(=O)C2C3C=CC4(O3)C2C(=O)N(CCCN2CCCCC2)C4C(=O)NC2CCCCC2)cc1Cl (configuration not stated) | 2 | 2 | 16 | · | ·
NC(c1csc(NC(=O)Nc2cccc(Cl)c2)n1)C1CCCCC1 (configuration not stated) | 26* | 0 | · | 23 | -3
SMILES | PrPC TRFRET | TcdB GH inh | DUSP3 inh | PrPC TRFRET cf | LD9 tox
Cc1c(C(=O)N2CCc3ccccc32)oc2ccccc12 | 2 | · | 8 | · | ·
CC(=O)Oc1ccc2nc(/C=C/c3ccc(C=O)cc3)oc(=O)c2c1 | -3 | 3 | -8 | · | ·
CC(=O)Nc1sc2c(c1-c1nc3ccccc3s1)CCCN(C(C)C)C2 | 38* | · | · | 30* | 33*
O=C(Nc1ccc2c(c1)[C@H]1C[C@@H](CC(=O)N3CCCCC3)O[C@@H](CO)[C@H]1O2)NC1CCCC1 | · | 2 | · | · | ·
CCSc1nnc(NC(=O)C2CCCCC2C(=O)O)s1 (configuration not stated) | -3 | · | -5 | · | ·
C[C@H]1CN([C@@H](C)CO)C(=O)c2cccc(NC(=O)c3ccncc3)c2O[C@H]1CN(C)C(=O)Nc1cccc2ccccc12 | · | 0 | · | · | ·
Cc1ccc(-c2csc(NC(=O)c3cccc(C)c3)c2C(=O)O)cc1 | 36* | 6 | · | 50* | -6
C[C@@H]1CN([C@H](C)CO)S(=O)(=O)c2ccc(C3=CCCCC3)cc2O[C@H]1CN(C)C(=O)Nc1ccc2c(c1)OCO2 | · | 0 | · | · | ·
COC1CCN(C(=O)c2ccc(OC3CCN(CCc4ccccc4)CC3)cc2)CC1 | 3 | 0 | 30 | · | ·
COc1ccc(CN(C)C[C@@H]2OCCCC[C@@H](C)Oc3ccc(NC(=O)c4ccccc4)cc3C(=O)N([C@H](C)CO)C[C@H]2C)cc1 | · | 1 | · | · | ·
CCOC(=O)Cc1csc(NC(=O)CSc2nc(-c3ccccc3)c(C#N)c(=O)[nH]2)n1 | 7 | -6 | 2 | · | ·
COC(=O)CCc1ccc(O)cc1 | -4 | 1 | 16 | · | ·
CNC(=O)c1cc(Oc2ccc(NC(=O)Nc3ccc(Cl)c(C(F)(F)F)c3)cc2)ccn1 | 27* | 0 | · | 17 | 6
CN1C(=O)C(C)(C)c2cc(S(=O)(=O)N3CCCC(C(=O)NCc4ccc(F)cc4)C3)ccc21 (configuration not stated) | 29* | 0 | 13 | 40* | 4
COC(=O)C1=C(C)N(CC(C)C)C(=S)NC1c1ccc(-c2ccccc2)cc1 (configuration not stated) | 25* | -2 | · | 14 | 0
CCOC(=O)c1c(C)[nH]c(C(=O)C(C)OC(=O)c2cccc(OCc3c(C)noc3C)c2)c1C (configuration not stated) | 38* | · | 6 | 26* | 5
COc1ccccc1NC(=O)N(CCN1CCCC1)Cc1cc2cc(C)ccc2[nH]c1=O | -9 | · | · | · | ·
C[C@@H]1CN([C@H](C)CO)C(=O)c2cc(NC(=O)c3ccncc3)ccc2O[C@@H](C)CCCCO[C@H]1CN(C)S(=O)(=O)c1cccs1 | · | 1 | · | · | ·
COc1cccc(NC(=S)NCc2ccc3c(c2)cc(C)n3C)c1 | 19 | 1 | 2 | · | ·
COc1ccccc1N1CCN(C(=O)/C=C/c2cccs2)CC1 | -6 | · | -4 | · | ·
CCc1cc2ccc(C)c(C)c2nc1SCC(=O)NNC(=O)c1ccco1 | 19 | 8 | 12 | · | ·
CC(C)NC(=O)Nc1ccc2c(c1)CC(=O)N([C@@H](C)CO)C[C@H](C)[C@H](CN(C)Cc1ccccc1)O2 | · | 0 | · | · | ·
CO[C@@H]1CN(C)C(=O)c2cc(NC(=O)Nc3ccc(F)cc3)ccc2OC[C@@H](C)N(C(=O)c2cnccn2)C[C@H]1C | · | -1 | · | · | ·
c1ccc2cc3[nH]c(CNc4nc(N5CCOCC5)nc5c4ncn5-c4ccsc4)nc3cc2c1 | 25* | · | · | 38* | 13*
COC(=O)[C@@H]1[C@@H](CO)[C@@H]2Cn3c(ccc(C4=CCCCC4)c3=O)[C@@H]2N1C(=O)C1CCCC1 | · | 0 | · | · | ·
Clc1cccc(Nc2ncnc3ccc(Br)cc23)c1 | 63* | 1 | 24 | 76* | 2
Cc1ccccc1NC1=NCC(c2ccc([N+](=O)[O-])cc2)S1 (configuration not stated) | 46* | 2 | 7 | 44* | 2
CN(C)C(=O)c1ccc(-c2ccc3c(c2)[C@H]2[C@H](CCN2S(=O)(=O)c2cn(C)cn2)[C@@H](CO)N3)cc1 | · | -6 | · | · | ·
COc1ccc(NS(=O)(=O)c2ccc(-c3cnc(C4CC4)o3)cc2)cc1OC | 32* | 0 | 52* | 21 | 23*

Screening results: PubChem BioAssay, several laboratories
